The supplement of paper PMC10646978
± gives the standard deviation.

Key:
Conditions in all cases: modulator concentration 10 µM
[1] = system: RAW-Dual (murine macrophage reporter line); assay: NF-kB reporter (SEAP) activity fold change vs agonist alone; higher = enhanced NF-kB activity
Method in brief: (§1)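 Overnight stimulation with a PRR agonist followed pre-incubation for 1 hour at 37 °C with compound at 10 μM final. This was done in RAW-Dual murine macrophage reporter cells seeded at 50 000 per well in 384-well plates. NF-κB (SEAP, QUANTI-Blue absorbance at 620 nm) and IRF (Lucia luciferase, QUANTI-Luc luminescence) were read from the supernatant. Each reporter's fold change relative to the mean agonist-only control on the same plate was averaged over replicate plates.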

[2] = system: RAW-Dual (murine macrophage reporter line); assay: IRF reporter (Lucia luciferase) activity fold change vs agonist alone; higher = enhanced IRF activity
Method in brief: as §1

[3] = system: RAW-Dual (murine macrophage reporter line); assay: viability score (confluency relative to resting cells, overnight) (fraction); higher = more viable, active = viable (0.7 or more)
Method in brief: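 Overnight exposure to 10 μM final compound was carried out on RAW-Dual macrophages in 384-well plates. IncuCyte software generated two confluency masks over all wells imaged with IncuCyte. The viability score gives confluency in relation to resting cells. A compound met the cutoff if each mask exceeded 70% of resting cells.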

[4] = agonist: CpG ODN 1826 0.5 ug/mL

Row | Compound | NF-kB reporter [1, 4] | NF-kB reporter ([1]; agonist: LPS 0.1 ug/mL) | NF-kB reporter ([1]; agonist: MPLA […]) | IRF reporter ([2]; agonist: 3'3'-cGAMP 10 ug/mL) | IRF reporter ([2]; agonist: LPS 0.1 ug/mL) | IRF reporter ([2]; agonist: MPLA […]) | viability score [3]
1 | CC(C)(C)c1cc(NCc2ccccn2)n2ncc(-c3ccc(Cl)cc3)c2n1 | 0.256 ± 0.019 | 0.477 ± 0.032 | 0.79 ± 0.025 | 0.296 ± 0.028 | 0.962 ± 0.12 | 3.1 ± 0.86 | 0.978 (active)
2 | COc1cccc2c1C(=O)c1c(O)c3c(c(O)c1C2=O)C[C@@](O)(C(C)=O)C[C@@H]3O[C@H]1C[C@H](N)[C@H](O)[C@H](C)O1.Cl | 0.115 ± 0.0076 | 0.0574 ± 0.0063 | 0.0998 ± 0.0052 | 0.0163 ± 0.004 | 0.0195 ± 0.0046 | 0.0153 ± 0.0037 | 0.0601 (inactive)
3 | O=C(NCCCn1ccc2cccnc21)c1nc2ccccc2s1 | 0.766 ± 0.19 | 1.04 ± 0.092 | 1.09 ± 0.07 | 0.813 ± 0.071 | 0.942 ± 0.22 | 1.02 ± 0.15 | 1 (active)
4 | COc1c(Cl)cc(C(=O)Nc2cccc(NC(=O)c3ccco3)c2)cc1Cl | 1.15 ± 0.098 | 1.01 ± 0.056 | 0.682 ± 0.043 | 0.858 ± 0.022 | 1.1 ± 0.11 | 0.956 ± 0.29 | 1.01 (active)
5 | N#Cc1nc(-c2ccc(COc3ccccc3)o2)oc1N1CCc2ccccc2C1 | 0.987 ± 0.049 | 1.13 ± 0.089 | 0.896 ± 0.05 | 0.964 ± 0.078 | 1 ± 0.16 | 0.989 ± 0.38 | 1.01 (active)
6 | CCOC(=O)C1=C(C)NC(C)=C(C(=O)OC)C1c1ccc(Cl)cc1 (centres undefined) | 0.607 ± 0.14 | 0.448 ± 0.035 | 0.563 ± 0.062 | 1 ± 0.057 | 1.01 ± 0.1 | 1.26 ± 0.21 | 0.598 (inactive)
7 | c1ccc2oc(SCCCCSc3nc4ccccc4o3)nc2c1 | 0.959 ± 0.15 | 1.06 ± 0.11 | 0.949 ± 0.089 | 0.821 ± 0.037 | 1.2 ± 0.12 | 1.4 ± 0.15 | 1 (active)
8 | NC(=O)c1cc(NC(=O)c2ccc(Cl)c(Cl)c2)cc(C(N)=O)c1 | 1.15 ± 0.073 | 1.04 ± 0.13 | 1.01 ± 0.048 | 0.88 ± 0.032 | 0.943 ± 0.048 | 0.964 ± 0.096 | 0.997 (active)
9 | CCC(=O)Nc1ccc(N2CCCCC2)c(Cl)c1 | 1.1 ± 0.23 | 1.14 ± 0.091 | 1.04 ± 0.1 | 0.773 ± 0.026 | 1.41 ± 0.18 | 1.38 ± 0.28 | 0.992 (active)
10 | O=C(Cn1nc(S(=O)(=O)c2cccc(F)c2)ccc1=O)N1CCc2ccccc2C1 | 1.03 ± 0.097 | 1.07 ± 0.085 | 0.921 ± 0.053 | 1.02 ± 0.051 | 1.29 ± 0.1 | 1.14 ± 0.21 | 1 (active)
11 | C[C@@H]1CCN(C(=O)CC#N)C[C@@H]1N(C)c1ncnc2[nH]ccc12.O=C(O)CC(O)(CC(=O)O)C(=O)O | 1.05 ± 0.29 | 0.628 ± 0.047 | 0.885 ± 0.06 | 0.182 ± 0.0066 | 0.366 ± 0.056 | 0.507 ± 0.1 | 0.603 (inactive)
12 | COc1ccc(Nc2nc(N3CCCC(C)C3)nc3[nH]ncc23)cc1 (centres undefined) | 0.608 ± 0.03 | 0.617 ± 0.051 | 0.768 ± 0.048 | 0.623 ± 0.045 | 0.905 ± 0.21 | 1.32 ± 0.46 | 0.264 (inactive)
